Results filed as inconclusive are left out. Calls of active or inactive are those of the source. Unless noted, the call rests on the fitted dose curve; in most records, active means well fitted curve in the direction sought with a large enough effect; inconclusive means small, poorly fitted or top-dose-only effect, or another doubt; inactive means no such curve, though single readings can be large; an effect the other way counts as inactive or inconclusive.
How the values were obtained:
[1] = Cell Viability - BJ (AID 421; calls by dose curve;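 further: potency means the concentration at half of the fitted maximal effect; cells exposed to compound for 40 hours at 37 °C before readout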); conditions: BJ fibroblast viability, qHTS
Method in brief: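 Cytotoxicity in human BJ foreskin fibroblasts is scored as loss of cellular ATP after a 40-hour exposure, measured by luciferase luminescence. Controls are DMSO and 100 uM tamoxifen.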

[2] = Cell Viability - Jurkat (AID 426;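 active means dose-dependent loss of cell ATP signal giving a full or clear fitted curve, ranked by lower potency value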;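 further: potency means the concentration at half of the fitted maximal effect; cells exposed to compound for 40 hours at 37 °C before ATP read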); conditions: qHTS
Method in brief: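 Luminescent ATP read-out (CellTiter-Glo, 20 min at room temperature) after 40 hr compound exposure at 37 °C of Jurkat E6-1 cells, 5000/well. Decreased ATP taken as cytotoxicity; AC50 from standard Hill equation.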

[3] = Cell Viability - Hek293 (AID 427;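 active means compounds whose dose-response curve shows a full or clear partial loss of cell viability, called from curve shape rather than a numeric limit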;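 further: potency means the concentration at half of the fitted maximal effect; cells exposed to compound for 40 hours at 37 °C before reading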); conditions: qHTS
Method in brief: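 qHTS, human embryonic kidney (adenovirus-transformed) cells; 40 hr cpd, 37 °C; CellTiter-Glo ATP luminescence. Norm: DMSO = 0, 100 uM tamoxifen = 100% inhibition. Hill-fit AC50.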

[4] = Cell Viability - HepG2 (AID 433; calls by dose curve;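 further: potency means the concentration at half of the fitted maximal effect; potency for ATP loss meaning cytotoxicity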); conditions: qHTS
Method in brief: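 HepG2 hepatocellular carcinoma cells (1500/well) were treated with compounds for 40 h at 37 °C in complete medium; intracellular ATP was read by CellTiter-Glo luminescence. Data were normalized to DMSO and 100 uM tamoxifen, and AC50 came from Hill fits.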

[5] = Cell Viability - MRC5 (AID 434; calls by dose curve;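 further: potency means the concentration at half of the fitted maximal effect; potency reflects cytotoxicity seen as loss of intracellular ATP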); conditions: MRC5 lung fibroblast viability, qHTS
Method in brief: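 AC50 values come from Hill-equation fits of intracellular ATP loss, measured by CellTiter-Glo luminescence. Normal lung fibroblasts (MRC5) had 40 hr compound treatment at 37 C, normalized between DMSO and 100 uM tamoxifen.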

[6] = Cell Viability - SK-N-SH (AID 435; calls by dose curve; further: potency means the concentration at half of the fitted maximal effect); conditions: SK-N-SH neuroblastoma cell viability qHTS
Method in brief: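 SK-N-SH human neuroblastoma cells (1500/well) were exposed to compounds in complete medium for 40 h at 37 °C, and intracellular ATP was then measured by CellTiter-Glo luminescence. AC50 was taken from Hill fits, normalized to DMSO and 100 uM tamoxifen.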

[7] = molecular target: Mitogen-activated protein kinase 10 (Mus musculus) (UniProt Q61831); assay: JNK3 AlphaScreen Assay (AID 530; active means well fitted curve in either direction with a large enough effect, not every such curve was filed as active;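 further: kinase came from lysate of stimulated human HepG2 cells; signal reports phosphorylation of biotinylated GST-cJun 1-79 at Ser73 with 10 µM ATP; on the % scale 0 is the no-effect control and ±100 the full control effect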)
Method in brief: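 Kinase buffer: 20 mM Tris-HCl pH 7.6, 10 mM MgCl2, 1 mM DTT, 0.1 mM Na3VO4, 0.01% Tween-20; ATP 10 uM. Substrate biotin-GST-cJun(1-79), enzyme from activated HepG2 lysates. Detection by Ser73 phospho-antibody AlphaScreen.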

[8] = Cell Viability - N2a (AID 540); conditions: N2a mouse neuroblastoma cell viability; at 92.2 µM (top of the series);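 further: plate controls were DMSO alone for no effect and tamoxifen control for full effect; nearly all actives have a fitted effect of over 45% in size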
Method in brief: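 N2a mouse neuroblastoma, 1500 cells/well, 5 hr settle; compound 40 hr, 37 °C; CellTiter-Glo 20 min RT; luminescence; Hill-fit AC50.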

[9] = Cell Viability - NIH 3T3 (AID 541); conditions: NIH 3T3 cell viability, qHTS; at 92.2 µM (top of the series);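 further: plate controls were DMSO alone for no effect and tamoxifen positive control for full effect; nearly all actives have a fitted effect of over 25% in size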
Method in brief: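 qHTS format; 40 hr compound exposure, 37 °C; CellTiter-Glo luminescence (cellular ATP) read-out after 20 min at RT. Decrease in ATP = cytotoxicity; AC50 from standard Hill fit.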

[10] = Cell Viability - HUV-EC-C (AID 542); further: on the % scale 0 is the no-effect control and ±100 the full control effect; nearly all actives have a fitted effect of over 35% in size
Method in brief: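 Luminescent ATP read-out (CellTiter-Glo, 20 min room temperature) after 40 hr compound treatment of HUV-EC-C cells at 37 °C. Concentration-response data fitted with the standard Hill equation to give AC50; tamoxifen and doxorubicin served as positive controls.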

[11] = Cell Viability - H-4-II-E (AID 543); further: on the % scale 0 is the no-effect control and ±100 the full control effect; nearly all actives have a fitted effect of over 35% in size
Method in brief: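 qHTS, rat hepatoma H-4-II-E, 1500 cells/well; 40 hr compound exposure, 37 °C; CellTiter-Glo ATP luminescence after 20 min RT; AC50 by standard Hill fit.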

[12] = Cell Viability - SH-SY5Y (AID 544);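 further: 0% = DMSO alone and -100% = 100 µM tamoxifen; nearly all actives have a fitted effect of over 55% in size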
Method in brief: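 SH-SY5Y, 1500 cells/well, 5 hr pre-incubation 37 °C; cpd 40 hr 37 °C; CellTiter-Glo 20 min RT; luminescence (ATP) read. qHTS concentration-response, Hill fit → AC50. Tamoxifen, doxorubicin as positive controls.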

[13] = Cell Viability - Renal Proximal Tubule (AID 545);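 further: 0% = DMSO only and -100% = 100 µM tamoxifen; nearly all actives have a fitted effect of over 40% in size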
Method in brief: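 Primary rat renal proximal tubule cells (1000/well) were treated with compounds for 40 hr at 37 °C in complete medium. Intracellular ATP was measured by CellTiter-Glo luminescence, and AC50 values came from Hill-equation fits of concentration-response data.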

[14] = Cell Viability - Mesenchymal (AID 546);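 further: cells exposed to compound for 40 hours before reading; 0% = DMSO only and -100% = 100 µM tamoxifen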
Method in brief: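 CellTiter-Glo luminescence (intracellular ATP, 20 min room temperature) after 40 hr compound exposure at 37 °C of 1000 glomerulus-derived human kidney mesenchymal cells/well; AC50 values obtained by fitting qHTS concentration-response data to the Hill equation.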

[15] = Cellular Toxicity (caspase-3) HepG2 (AID 654);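 further: cells exposed to compound for 16 hours before reading; 0% = DMSO alone and 100% = caspase signal from 100 µM tamoxifen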
Method in brief: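 Luminescent Caspase-Glo 3/7 readout after 16 hr compound exposure of human hepatocellular carcinoma HepG2 cells at 37 °C; qHTS concentration-response, normalized DMSO = 0%, 100 uM tamoxifen = 100%; AC50 by standard Hill equation.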

[16] = Cellular Toxicity (caspase-3) Jurkat (AID 655);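 further: cells exposed to compound for 16 h at 37 °C before reading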
Method in brief: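 Jurkat cells (5000/well) in complete medium were treated with compounds for 16 hr at 37 °C, then Caspase-Glo 3/7 luminescence was read after 20 min at room temperature. Data normalized to DMSO (basal) and 100 uM tamoxifen (100%); AC50 from Hill fit.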

[17] = Cellular Toxicity (caspase-3) HUV-EC-C (AID 656);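 further: 0% = DMSO basal and 100% = 100 µM tamoxifen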
Method in brief: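 HUV-EC-C endothelial cells, 1000/well, were pre-incubated 5 hr at 37°C, then exposed to compounds for 16 hr at 37°C. Caspase-Glo 3/7 luminescence was read after 20 min at room temperature. AC50 came from Hill fits, normalized to DMSO and 100 uM tamoxifen.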

[18] = Cellular Toxicity (caspase-3) SHSY5Y (AID 657)
Method in brief: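 SH-SY5Y human neuroblastoma cells (1500/well) were treated with compounds for 16 h at 37 °C, then Caspase-Glo 3/7 luminescence was read after 1 h at room temperature. Data normalized to DMSO and 10 uM staurosporine; AC50 from Hill fits.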

[19] = Cellular Toxicity (caspase-3) BJ (AID 658);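 further: 0% = DMSO basal and 100% = 10 µM staurosporine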
Method in brief: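 Caspase-Glo 3/7 luminescence, read 1 hr after reagent at room temperature, in normal BJ fibroblasts exposed 16 hours at 37 °C. AC50 values from Hill-equation concentration-response, scaled between DMSO basal and 10 uM staurosporine as 100%.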

[20] = Cellular Toxicity (caspase-3) MRC-5 (AID 659);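 further: 0% = DMSO basal and 100% = 10 µM staurosporine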
Method in brief: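 Luminescent Caspase-Glo 3/7 read-out (1 h, room temperature) after a 16 h, 37 °C compound exposure of MRC-5 lung fibroblasts at 1500 cells/well. Concentration-response AC50 from Hill equation; 0% DMSO, 100% 10 uM staurosporine.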

[21] = Cellular Toxicity (caspase-3) Mesangial (AID 660);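 further: combined caspase 3 and 7 activity read by Caspase-Glo luminescence; cells exposed to compound for 16 h before the caspase read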
Method in brief: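 Luminescent Caspase-Glo 3/7 readout (aminoluciferin substrate cleavage, 20 min RT) after 16 h compound exposure at 37 °C of normal human mesangial cells. Signal increase normalized between DMSO basal and 100 uM tamoxifen; Hill-equation AC50.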

[22] = Cellular Toxicity (caspase-3) SK-N-SH (AID 661);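 further: 0% = DMSO basal and 100% = 10 µM staurosporine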
Method in brief: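 Luminescent Caspase-Glo 3/7 read-out after 16 hr compound exposure of SK-N-SH neuroblastoma cells at 37 °C. Signal increase normalized to DMSO (basal) and 10 uM staurosporine (100%); AC50 from Hill equation fits of qHTS concentration-response data.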

[23] = Cellular Toxicity (caspase-3) H-4-II-E (AID 663);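 further: cells exposed to compound for 16 hr before readout; 0% = DMSO basal and 100% = 100 µM tamoxifen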
Method in brief: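 Caspase 3/7 activation measured by luminescent aminoluciferin substrate cleavage after 16 hr compound treatment of H-4-II-E cells in complete medium. Increase normalized between DMSO (basal) and 100 uM tamoxifen (100%); Hill-equation AC50 from concentration-response.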

CCOc1cc(C=O)ccc1O
inactive: Potency [1] > 92 µM | Potency [2] > 92 µM | Potency [3] > 92 µM | Potency [4] > 92 µM | Potency [5] > 92 µM | Potency [6] > 92 µM | outcome [7] | activity change, negative = cytotoxicity [8] -1.75% | activity change, negative = cytotoxicity [9] 1.57% | outcome [10] | outcome [11] | outcome [12] | outcome [13] | outcome [14] | outcome [15] | outcome [16] | outcome [17] | outcome [18] | outcome [19] | outcome [20] | outcome [21] | outcome [22] | outcome [23]

From PubChem BioAssay (NCATS)
